Data published in PubChem BioAssay (NCATS).
Unmarked numbers belong to inactive results. Results filed as inconclusive are left out. Calls of active or inactive are those of the source. Calls follow the shape of the dose curve; as a rule, active = well fitted curve in the direction sought with a large enough effect; inconclusive = small, poorly fitted or top-dose-only effect, or another doubt; inactive = no such curve, though single readings can be large; an effect the other way counts as inactive or inconclusive.

experiment: qHTS to identify inhibitors of the type 1 interferon - major histocompatibility complex class I in skeletal muscle: primary screen against the NCATS LOPAC collection (AID 1347405); conditions: iHSKM muscle cells, IFN-b-induced MHC-I HiBiT luminescence, 24 h; series mostly up to 45.9 µM; activity change, negative = inhibition: at the top concentration;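 also: lytic HiBiT luminescence reporting HLA-B protein level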; also: potency is read from the fitted curve at half-maximal effect; as to activity change, negative = inhibition: % is scaled to controls: 0 for no effect and ±100 for the full control effect
Summary of the method: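 After 24 h at 37 C with compounds (7-point, 1:4.3 dilutions, 46 uM top final) plus 4 ng/ml IFN-beta, luminescence from lytic HiBiT detection was measured. HLA-B*08:01 in C25cl48 myoblasts carried an endogenous C-terminal HiBiT tag; medium lacked dexamethasone.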

SMILES	activity change, negative = inhibition [%]	Potency
CCCC[N+]1(C)C2CC(OC(=O)[C@H](CO)c3ccccc3)CC1C1OC12 (stereo partly drawn)	3.85	
NCC(O)c1cc(O)c(O)cc1F (stereo not drawn)	8.48	
C[C@H](N)CN1CCc2ccc(Br)cc21	-28	
COc1ccc2c(c1O)-c1cccc3c1[C@@H](C2)N(C)CC3	-3.98	
CP(=O)(O)C1=CCNCC1	5.69	
CCCN(CCC)[C@H]1CCc2c(F)ccc(O)c2C1	1.47	
CCCN(CCC)[C@@H]1CCc2cccc(O)c2C1	-16.6	
c1ccc2c(N3CCNCC3)cccc2c1	-14	
Oc1ccc2c3c1O[C@H]1c4[nH]c5ccccc5c4C[C@@]4(O)C(C2)N(CC2CC2)CCC314 (stereo partly drawn)	2.64	
N#C/C(=C/c1ccc(O)c(O)c1)C(N)=S	-17.4	
Nc1ccc(CCN2CCN(c3cccc(C(F)(F)F)c3)CC2)cc1	-24.1	
NCCCP(=O)(O)O	8.8	
C[N+](C)(C)CC#CCN1CCCC1=O	-1.17	
CCCN(CCC)C1CCc2cccc(O)c2C1 (stereo not drawn)	-12.1	
CCCN1CCc2cc(O)cc3c2[C@H]1Cc1ccc(O)c(O)c1-3	-21.1	
O=C(NC1CN2CCC1CC2)c1cc2ccoc2cn1 (stereo not drawn)	-13.4	
COc1ccc2c(c1)C13CCCCC1C(C2)N(C)CC3 (stereo not drawn)	-5.62	
CN1CC[C@@]2(C)c3cc(OC(=O)Nc4ccccc4)ccc3N(C)[C@@H]12	-22.1	
C[C@H]1C2Cc3ccc(O)cc3[C@@]1(C)CCN2CC1CC1	13.4	

SMILES	activity change, negative = inhibition [%]	Potency
O=c1ccc2[nH]cc(C3=CCNCC3)c2[nH]1	-2.34	
CC(=O)NBr	4.47	
NC(=O)CI	-16.4	
Nc1cc2c(ncn2CCOCP(=O)(O)O)c(=O)[nH]1	-4.73	
CN1C2CCC1CC(OC(c1ccccc1)c1ccccc1N)C2 (stereo not drawn)	-7.18	
Cc1sc2ccccc2c1CC1=NCCN1	-14.8	
C[N+]1(C)CCOC(O)(c2ccc(-c3ccc(C4(O)C[N+](C)(C)CCO4)cc3)cc2)C1 (stereo not drawn)	-6.65	
CCNC(=O)[C@H]1O[C@@H](n2cnc3c(N)ncnc32)[C@H](O)[C@@H]1O	-13.2	
CCCn1c(=O)c2[nH]c(C3CCCC3)nc2n(CCCOC(=O)c2ccc(S(=O)(=O)F)cc2)c1=O	-22.5	
COC(=O)N1CCN(C(=O)Cc2ccc(Cl)c(Cl)c2)C(CN2CCCC2)C1 (stereo not drawn)	-3.23	
COc1ccc2[nH]c3c(c2c1)CCNC3	-23.4	
Clc1ccc(N2CC3CCC(C2)N3)nn1	2.78	
N[C@@H](Cn1oc(=O)[nH]c1=O)C(=O)O	-4.89	
NNC(=O)c1ccc(O)cc1	-10.2	
O=C1/C(=C/c2ccccc2)C[C@@]2(O)[C@H]3Cc4ccc(O)c5c4[C@@]2(CCN3CC2CC2)[C@H]1O5		2 µM (active)
CN(C(=O)Cc1ccc(Cl)c(Cl)c1)C(CN1CCCC1)c1cccc(OCC(=O)O)c1 (stereo not drawn)	-7.76	
C=CCN1CCC23c4c5ccc(O)c4O[C@H]2C(=O)CC[C@@]3(O)C1C5 (stereo partly drawn)	-3.79	
C[C@@H]1O[C@@H](O[C@H]2C[C@@H](O)[C@]3(CO)[C@@H]4C(CC[C@]3(O)C2)[C@@]2(O)CC[C@H]([C@@H]3COC(=O)C3)[C@@]2(C)C[C@H]4O)[C@H](O)[C@H](O)[C@H]1O (stereo partly drawn)		1.12 µM (active)

experiment: qHTS for inhibitors of adenylyl cyclases using a fission yeast platform: a pilot screen against the NCATS LOPAC library (AID 1347410);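 also: plate controls were DMSO vehicle for no effect and DPI positive control for full effect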; conditions: S. pombe CHP2027, fbp1-GFP fluorescence, 18 h; series mostly up to 57.5 µM; activity, positive = inhibition (GFP gain): at the top concentration
Summary of the method: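 Growth medium went into the plates first, then compounds were pinned (final up to 57 µM), then CHP2027 yeast were added. Plates were incubated overnight (18 h) at 30C in the dark, and GFP was measured by laser scanning cytometry.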

SMILES	activity, positive = inhibition (GFP gain)
CCCC[N+]1(C)C2CC(OC(=O)[C@H](CO)c3ccccc3)CC1C1OC12 (stereo partly drawn)	-0.438%
NCC(O)c1cc(O)c(O)cc1F (stereo not drawn)	-0.438%
C[C@H](N)CN1CCc2ccc(Br)cc21	-0.438%
CP(=O)(O)C1=CCNCC1	-0.438%
CCCN(CCC)[C@H]1CCc2c(F)ccc(O)c2C1	-0.0812%
CCCN(CCC)[C@@H]1CCc2cccc(O)c2C1	-0.0534%
c1ccc2c(N3CCNCC3)cccc2c1	0.114%
Oc1ccc2c3c1O[C@H]1c4[nH]c5ccccc5c4C[C@@]4(O)C(C2)N(CC2CC2)CCC314 (stereo partly drawn)	4.38%
N#C/C(=C/c1ccc(O)c(O)c1)C(N)=S	0.0765%
Nc1ccc(CCN2CCN(c3cccc(C(F)(F)F)c3)CC2)cc1	-0.438%
NCCCP(=O)(O)O	-0.0441%
C[N+](C)(C)CC#CCN1CCCC1=O	-0.438%
CCCN(CCC)C1CCc2cccc(O)c2C1 (stereo not drawn)	-0.438%
CCCN1CCc2cc(O)cc3c2[C@H]1Cc1ccc(O)c(O)c1-3	2.57%
O=C(NC1CN2CCC1CC2)c1cc2ccoc2cn1 (stereo not drawn)	0.211% [at 57.5 µM, yeast expressing mammalian AC9 and human GNAS]
COc1ccc2c(c1)C13CCCCC1C(C2)N(C)CC3 (stereo not drawn)	0.0394%
CN1CC[C@@]2(C)c3cc(OC(=O)Nc4ccccc4)ccc3N(C)[C@@H]12	-0.438%
C[C@H]1C2Cc3ccc(O)cc3[C@@]1(C)CCN2CC1CC1	0.271%

SMILES	activity, positive = inhibition (GFP gain)
O=c1ccc2[nH]cc(C3=CCNCC3)c2[nH]1	-0.0673% [at 57.5 µM, yeast expressing mammalian AC9 and human GNAS]
CC(=O)NBr	-0.438%
NC(=O)CI	-0.438%
Nc1cc2c(ncn2CCOCP(=O)(O)O)c(=O)[nH]1	-0.438% [at 57.5 µM, yeast expressing mammalian AC9 and human GNAS]
CN1C2CCC1CC(OC(c1ccccc1)c1ccccc1N)C2 (stereo not drawn)	-0.438%
Cc1sc2ccccc2c1CC1=NCCN1	-0.438%
C[N+]1(C)CCOC(O)(c2ccc(-c3ccc(C4(O)C[N+](C)(C)CCO4)cc3)cc2)C1 (stereo not drawn)	-0.438%
CCNC(=O)[C@H]1O[C@@H](n2cnc3c(N)ncnc32)[C@H](O)[C@@H]1O	1.7%
CCCn1c(=O)c2[nH]c(C3CCCC3)nc2n(CCCOC(=O)c2ccc(S(=O)(=O)F)cc2)c1=O	-0.438%
COC(=O)N1CCN(C(=O)Cc2ccc(Cl)c(Cl)c2)C(CN2CCCC2)C1 (stereo not drawn)	-0.438%
COc1ccc2[nH]c3c(c2c1)CCNC3	0.0951%
Clc1ccc(N2CC3CCC(C2)N3)nn1	0.165%
N[C@@H](Cn1oc(=O)[nH]c1=O)C(=O)O	-0.438%
NNC(=O)c1ccc(O)cc1	-0.438%
O=C1/C(=C/c2ccccc2)C[C@@]2(O)[C@H]3Cc4ccc(O)c5c4[C@@]2(CCN3CC2CC2)[C@H]1O5	0.0997%
CN(C(=O)Cc1ccc(Cl)c(Cl)c1)C(CN1CCCC1)c1cccc(OCC(=O)O)c1 (stereo not drawn)	0.0673%
C=CCN1CCC23c4c5ccc(O)c4O[C@H]2C(=O)CC[C@@]3(O)C1C5 (stereo partly drawn)	-0.438%
C[C@@H]1O[C@@H](O[C@H]2C[C@@H](O)[C@]3(CO)[C@@H]4C(CC[C@]3(O)C2)[C@@]2(O)CC[C@H]([C@@H]3COC(=O)C3)[C@@]2(C)C[C@H]4O)[C@H](O)[C@H](O)[C@H]1O (stereo partly drawn)	-0.438%
